# Bioassay records deposited in PubChem by National Center for Advancing Translational Sciences (NCATS).
# Only some compounds are listed: those with a hit (about 13% of all), similar ones and a draw of the others.
# Pf growth 48h: P. falciparum growth inhibition at 48 hours (one generation) | P. falciparum luciferase growth in erythrocytes, 48 h | Potency, µM (top dose mostly 28.7 µM), without a hit: at the highest dose activity change, negative = inhibition, usual class: inhibitors | 310,000 compounds, 5.9% hits | AID 504832; note: potency is the fitted concentration of half-maximal effect
#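 Growth was read as firefly luciferase luminescence after a 48 h, 37 C, 5% CO2 exposure of compounds to reporter-bearing P. falciparum cultures (0.1% parasitemia, 2% hematocrit final) in Albumax-supplemented RPMI 1640.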
# HCV inhibitor: HCV inhibition | Huh7.5.1 HCVcc-Cre infection, luciferase reporter, 44 h | Potency, µM (top dose mostly 41.8 µM), for inactives: at the top dose activity change, negative = inhibition, most hits filed as inhibitors | 340,000 compounds, 3.4% hits | AID 651820; note: potency is the fitted concentration of half-maximal effect
#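 Infectious HCV cell culture screen: compound-treated cells (1,000/well, pre-plated 4 h) are infected with HCVcc-Cre at roughly 0.5 moi and grown 44 h. Infection is quantified by luciferase signal after 15 min substrate incubation at room temperature.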
# HCMV antiviral: blocks human cytomegalovirus replication; HFF cells, HCMV-luciferase reporter, 72 h; hits give low values; activity change, negative = inhibition, % at 57.5 µM; 410,000 compounds, 4.5% hits; AID 1259415; in the data active = activity change below about -60%; inconclusive = no clear call, values can overlap the other calls; inactive = above about -39%
#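 Cell-based, HFFs, 1000 cells/well, 16 h 37C; cpds in DMSO + HCMV-luc, MOI 1 PFU/cell; 72 h 37C; OneGlo luminescence after 5 min RT; norm. to buffer vs Salinomycin 10uM.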
# Pf growth 96h: inhibits malaria parasite growth, 96 h; P. falciparum luciferase reporter growth, 96 h; Potency, µM (highest dose often 28.7 µM), for inactives: top-dose activity change, negative = inhibition, usual class: inhibitors; 320,000 compounds, 6.9% hits; note: potency is the fitted concentration of half-maximal effect
#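 Two parasite generations (96 h, 37 C, 5% CO2) of compound exposure in infected erythrocytes (0.05% parasitemia, 2% hematocrit). Luciferase-reporter P. falciparum; decreased luminescence indicates inhibited growth, aimed at apicoplast-acting delayed death.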
# Starred values were filed as active, the others as inactive; ? = inconclusive; · = not tested or not shown; ! = not confirmed by another sample. Unless noted, calls come from the whole dose curve; as a rule, active = well fitted inhibition curve with a large enough effect; inconclusive = small, poorly fitted or top-dose-only effect, or another doubt; inactive = no such curve, though single readings can be large or run the other way. % is set by controls: 0 for no effect and ±100 for the full control effect.
SMILES,Pf growth 48h,HCV inhibitor,HCMV antiviral,Pf growth 96h
COc1ccc(OC)c(NC(=O)c2oc(=O)c3ccccc3c2-c2ccccc2)c1,·,·,14.9,·
O=[N+]([O-])c1cccc(/C=N/n2c(-c3cccnc3)n[nH]c2=S)c1,13.3%,9.0%,11.6,39.1%
COc1ccc(C(=O)NC(=S)Nc2cc(C)ccn2)cc1[N+](=O)[O-],30.5%,-7.4%,89.0,4.65µM*
FC(F)(F)c1cccc(Sc2nc(-c3ccccc3)nnc2C(F)(F)F)c1,11.7µM*,14.1%,-4.8,?
COc1cc(C(=O)NCc2ccc3c(c2)CCN3C(=O)c2ccc(Cl)cc2)cc(OC)c1OC,·,·,-26.4,·
O=C(CSc1cn(CC(=O)N2CCCCC2)c2ccccc12)NCc1ccccc1,·,·,-8.4,·
Cc1ccc(N2CCN(C(=O)NCc3noc4ccc(C)cc34)CC2)c(C)c1,·,·,-12.1,·
Cc1ccc(NC(=O)CCN2CCC(C)CC2)cc1,34.2%,-2.5%,11.3,13.1µM*
COc1ccc(-n2nnnc2-c2cccnc2)cc1,0.1%,-4.4%,38.6,9.28µM*
COc1cc(/C=C2\CCC/C(=C\c3ccc(O)c(OC)c3)C2=O)ccc1O,9.28µM*,12.6µM*,-101.1*,5.36µM*!
O=C(c1ccc(CNS(=O)(=O)c2ccccc2)cc1)N1CCC2(CC1)OCCO2,55.0%,10.8%,-15.6,8.28µM*
O=C(N/N=C/c1cccc2ccccc12)C(=O)N1CCCC1,19.0%,-22.2%,-71.2*,14.2%
CCNS(=O)(=O)c1ccc(CCC(=O)N2CCN(Cc3ccccc3)CC2)cc1,-17.7%,-8.9%,-6.2,?
CCCCCNc1nc2c(-c3ccccc3)nnn2c2ccccc12,·,·,28.1,·
CC(C)C(=O)N1CCN(c2ccccc2NC(=O)c2cccc3ccccc23)CC1,?,?,-64.8*,?
O=C(Nc1nc2ccccc2s1)Nc1ccc([N+](=O)[O-])cc1Cl,?,·,·,1.04µM*
COc1cccc(CNc2ncnc3cc(Cl)ccc23)c1,?,11.2µM*,?,-2.5%
CCOc1cc2[nH]c(=S)n(CCCN3CCOCC3)c(=O)c2cc1OCC,?,?,-6.9,?
COc1ccc(NC(=O)c2ccc(C(=O)Nc3ccc(OC)cc3OC)cc2)c(OC)c1,22.4%,6.5%,-23.3,?
OCC(Cc1ccccc1)Nc1c2ccccc2nc2ccccc12 (configuration not stated),2.62µM*,-13.0%,-62.5*,?
Cn1nc(C(F)(F)F)c(-c2cccc(C(F)(F)F)c2)c1NC(=O)c1ccco1,?,-5.9%,-70.8*,-19.8%
COC(=O)c1c(SC)nc2ccccc2c1OCc1ccc(C)cc1,·,·,-16.5,·
CCCSc1ncc(Cl)c(C(=O)N2CCN(c3ccc(OC)cc3)CC2)n1,·,·,-35.6,·
CC(=O)c1ccc(C(=O)NC2CCCN(Cc3ccccc3F)C2)cc1 (configuration not stated),-10.9%,1.4%,-2.9,5.86µM*
CN1C(=O)Cc2cc(S(=O)(=O)CCC(=O)N3CCN(c4ccc(Cl)cc4)CC3)ccc21,·,·,-22.4,·
Brc1ccc(OCc2ccccc2)c(CNCC2CCCO2)c1 (configuration not stated),-4.8%,-5.3%,-11.7,32.6%
CCCCc1ccc(NC(=O)c2cc3c(=O)n4ccccc4nc3s2)cc1,·,·,-22.3,·
Cc1ccc(Sc2ccc(NC(=O)CCl)cc2)cc1C,1.47µM*,?,26.9,0.828µM*
C=CCc1cc(C)ccc1OCCn1ccnc1,·,-21.2%,3.6,?
COc1ccc(CCNC(=O)c2cc(C(=O)c3cc(C)ccc3O)cn(CCc3ccc(OC)cc3)c2=O)cc1,6.57µM*,?,-5.2,3.29µM*
